Mot1-301 SUMO: blocks SUMOylation pathway, rescuing yeast Mot1-301 growth; S. cerevisiae Mot1-301 growth rescue, ATP luminescence, 38.5C; percent above DMSO median, 100 means doubled; growth rescue, % at 18.8 µM; 320,000 compounds, 1% hits;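 active = every valid replicate shows activation above 250% relative to neutral control wells; inactive = the rest, any valid replicate at or below 250%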
IDE inh: inhibits human insulin-degrading enzyme in HEK cells. inhibition, % at 5.59 µM. 320,000 compounds, 0.41% hits. AID 434962. FAbetaB cleavage, fluorescence polarization. P14735;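 active = percent inhibition above the average of all tested compounds plus 3 SD, set per screening campaign, cut at about 16% in these data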;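 note: IDE supplied by intact live HEK cells; FP after avidin binding of uncleaved biotin substrate so inhibition keeps polarization high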
HDAC3 inh: blocks human histone deacetylase 3. O15379. recombinant HDAC3, fluorogenic peptide/trypsin coupled, fluorescence. inhibition, % at 8.3 µM. 320,000 compounds, 0.15% hits; in the data active = inhibition above about 26%, passing the limit was not always enough
LANA-H2B inh: blocks KSHV LANA binding to histone H2A/H2B. Q9QR71. cell-free LANA-H2A/H2B peptide, fluorescence polarization. inhibition, % (concentration not given with the values). 320,000 compounds, 0.6% hits. AID 2629; in the data active = inhibition mostly above about 10%, no sharp cut-off; inactive = mostly below about 6.7%
Target sequence (Q9QR71 whole entry, looked up): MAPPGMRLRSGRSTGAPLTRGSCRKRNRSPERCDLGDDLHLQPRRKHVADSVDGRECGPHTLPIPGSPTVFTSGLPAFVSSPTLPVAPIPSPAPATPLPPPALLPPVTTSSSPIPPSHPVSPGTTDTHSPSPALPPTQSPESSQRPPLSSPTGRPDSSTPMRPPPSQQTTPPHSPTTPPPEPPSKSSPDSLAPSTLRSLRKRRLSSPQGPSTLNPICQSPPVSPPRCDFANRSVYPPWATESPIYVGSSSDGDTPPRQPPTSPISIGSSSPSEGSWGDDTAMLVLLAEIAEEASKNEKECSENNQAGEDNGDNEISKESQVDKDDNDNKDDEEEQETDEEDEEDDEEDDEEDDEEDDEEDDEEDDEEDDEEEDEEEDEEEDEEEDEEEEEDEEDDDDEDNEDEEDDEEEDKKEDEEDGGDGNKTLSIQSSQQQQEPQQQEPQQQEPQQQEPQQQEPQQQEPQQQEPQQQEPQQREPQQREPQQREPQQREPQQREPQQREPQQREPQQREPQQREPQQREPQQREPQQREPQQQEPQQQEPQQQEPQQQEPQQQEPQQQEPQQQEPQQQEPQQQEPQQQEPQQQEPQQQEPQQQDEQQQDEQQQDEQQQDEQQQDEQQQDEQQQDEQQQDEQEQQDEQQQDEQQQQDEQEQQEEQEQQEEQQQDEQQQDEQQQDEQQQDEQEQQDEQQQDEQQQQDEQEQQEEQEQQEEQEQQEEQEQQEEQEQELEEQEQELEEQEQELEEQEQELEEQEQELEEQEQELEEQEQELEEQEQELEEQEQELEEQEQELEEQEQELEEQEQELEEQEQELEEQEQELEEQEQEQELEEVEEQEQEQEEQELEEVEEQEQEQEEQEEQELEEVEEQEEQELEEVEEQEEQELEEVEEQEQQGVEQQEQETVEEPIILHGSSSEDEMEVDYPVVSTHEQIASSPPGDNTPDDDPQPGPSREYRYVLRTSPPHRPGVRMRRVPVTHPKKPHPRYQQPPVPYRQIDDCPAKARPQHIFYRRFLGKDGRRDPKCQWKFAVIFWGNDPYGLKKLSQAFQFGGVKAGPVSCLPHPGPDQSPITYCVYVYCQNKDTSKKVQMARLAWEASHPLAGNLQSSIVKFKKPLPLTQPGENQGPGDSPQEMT
IDE cell activ: boosts human insulin-degrading enzyme activity in HEK cells. P14735. FAbeta-B cleavage, fluorescence polarization; 0% vehicle, 100% cell-free pure enzyme wells. activation, % at 5.96 µM. 340,000 compounds, 0.073% hits. AID 493087;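 active = activation above the mean of all tested compounds plus 3 SD, set per screening campaign, cut at about 17% in these data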
Of the large screens only hits and unclear results are named; the others gave an inactive call; ! = a repeat was not active. A selection: hits, their analogues and other compounds. The true share with any hit is near 2.1%.

Cc1cc(=O)oc2cc(OC(C)C(=O)NCC3CCC(C(=O)O)CC3)ccc12 (stereo not given)	none
C[N+]1(CCC(=O)c2ccccc2)CCCCC1	HDAC3 inh inconclusive
COc1ccc(C)cc1NC(=O)COC(=O)c1ccccc1SCC(=O)N1CCCC1	none
Cc1noc(C)c1Cc1c(Cl)cccc1Cl	none
O=C(NC1CCC(Oc2ccc(C(=O)O)cc2)CC1)NC12CC3CC(CC(C3)C1)C2 (stereo not given)	none
CSc1ccc(/C=N/S(=O)(=O)c2ccccc2)cc1	none
O=C1N=c2ccccc2=C1c1[nH]c(=S)[nH]c1O	LANA-H2B inh 12
C=CCC[C@H](Cc1ccc(F)cc1)C(=O)OC[C@@H](Cc1c[nH]c2ccccc12)NC(=O)[C@H](CC=C)CC(=O)N(CCO)Cc1ccccc1	none
C=CCC[C@@H](Cc1ccc(F)cc1)C(=O)OC[C@@H]1CCCN1C(=O)[C@@H](CC=C)CC(=O)N(CCO)Cc1ccccc1	HDAC3 inh 28
CC(=O)Oc1ccc2c(c1)Oc1cc(OC(C)=O)ccc1C21OC(=O)c2ccccc21	LANA-H2B inh 142, IDE cell activ 42
O=C(CNS(=O)(=O)c1ccccc1)OCC(=O)c1ccccc1Cl	none
N#C/C(=C/c1cc[nH]c1)C(N)=S	Mot1-301 SUMO 295
O=C(c1ccc(-c2ccccc2)c(F)c1)C1CCCN(C(=O)c2cncs2)C1 (stereo not given)	LANA-H2B inh 14
O=C(Nc1cc(S(=O)(=O)N2CCOCC2)ccc1N1CCOCC1)c1ccccc1F	IDE cell activ 19.8
CCCCn1c(C(C)O)nc2ccccc21 (stereo not given)	none
CC(OC(=O)c1ccc(Cl)nc1)C(=O)NC1(C#N)CCCCC1 (stereo not given)	IDE cell activ 18
CC1c2cc3c(cc2CCN1C(=O)c1cccc(Cl)c1)OCCCO3 (stereo not given)	none
COc1ccc(/C=C2\CCc3c2nc2ccccc2c3C(=O)O)cc1OC	none
c1ccc(-c2ccccc2OCCCN2CCCCCC2)cc1	LANA-H2B inh 84
CCCn1c(-c2ccccc2)nc2c(=O)n(C)c(=O)[nH]c21	none
CCC1(c2ccccc2)ON(c2c(Br)cccc2Br)C1=O (stereo not given)	Mot1-301 SUMO 718
CN(C)CCCNc1cc(C(C)(C)C)nc2c(-c3ccccc3)cnn12	Mot1-301 SUMO 267, HDAC3 inh inconclusive
COc1ccc(C(=O)N(C)C2CCN(C)CC2)cc1S(=O)(=O)Nc1cc(Cl)ccc1Cl	none (no result: IDE cell activ)
COc1ccc2c(c1)OC[C@H]1[C@H]2N2C(=O)c3ccc(C)cc3NC(=O)[C@@]2(C)[C@H]1c1ccccc1	Mot1-301 SUMO 356
Cc1ccccc1CSCCNC(=O)CCSc1ccccc1	Mot1-301 SUMO 321.9
N#C[C@H]1C(O)C(O)c2ccccc2N1C(=O)c1ccccc1 (stereo not given in full)	Mot1-301 SUMO 716
Cc1ccc(NC(=O)CN(C)C(=O)C(c2ccccc2)c2ccccc2)cc1	none
Cc1ccc(S(=O)(=O)N(C)CC(=O)OCC(=O)NCCN2C(=O)CSC2=O)cc1	none
CN(Cc1ccccc1)C(=O)C1CCCN1S(=O)(=O)c1ccc2c(c1)n(C)c(=O)c(=O)n2C (stereo not given)	LANA-H2B inh 24
CCOC(=O)C1=C(CSc2nc(-c3ccccc3)ccc2C#N)OC(N)=C(C#N)C1c1cccnc1 (stereo not given)	none
CCN(CC)P(=O)(c1ccccc1)c1c(C)nc2ccccn12 (stereo not given)	Mot1-301 SUMO 276
COc1cc2c(cc1NC(=O)COC(=O)[C@@H](NC(=O)c1ccccc1)C(C)C)oc1ccccc12	LANA-H2B inh 25
CC(C)(C)NC(=O)CC1C[C@H](C(=O)N2CCCCC2)[C@@]2(CCc3ccccc3)c3[nH]c4ccccc4c3CCN2C1=O (stereo not given in full)	LANA-H2B inh 32
O=C(COc1ccc2c3c(c(=O)oc2c1)CCCC3)NCCN1CCOCC1	none
O=C(c1cnsn1)N1CCCC(Nc2ccc(F)c(F)c2)C1 (stereo not given)	none (no result: Mot1-301 SUMO, HDAC3 inh, LANA-H2B inh)
CCCCCCSc1cc(-c2nc3cnccn3c2NCCCC)ccc1OC	IDE cell activ 20
COc1ccccc1C(=O)NCC(=O)OCC(=O)c1cccc2ccccc12	Mot1-301 SUMO 321
O=C(COc1coc(CN2CCc3ccccc3C2)cc1=O)Nc1cccc(Cl)c1	none (no result: HDAC3 inh)
S=C(NCc1cccs1)Nc1cccc(Cl)c1	none
O=C(Nc1ccccc1C(=O)OCC(=O)N1CCc2ccccc2C1)c1ccco1	Mot1-301 SUMO 356.0
Cc1ccnc(SCC(=O)Nc2cc(C)on2)n1	none
O=C(C[n+]1ccc(/C=N/O)cc1)NC1CCCCC1	LANA-H2B inh 17
COc1ccc2[nH]c3c(c2c1)CCN1C(=O)C(CC(=O)NCCc2ccccn2)C[C@H](C(=O)N2CCOCC2)[C@@]31CCC1CCCC1 (stereo not given in full)	none (no result: Mot1-301 SUMO, IDE inh, HDAC3 inh, LANA-H2B inh)
COC(=O)c1ccc(CSc2nc3ccc(Cl)cc3[nH]2)o1	none
Nc1ccccc1NC(=O)NC(=O)c1ccccc1	HDAC3 inh 41
CC(C)(C)c1cc(CCC(=O)NCC2CCCO2)cc(C(C)(C)C)c1O (stereo not given)	Mot1-301 SUMO 298
COc1ccc(-c2nc3c(=O)n(C)c(=O)[nH]c3n2CCc2ccccc2)cc1	LANA-H2B inh 19.6!
Cc1ccc(C(c2c(C)nn(-c3ccccc3)c2N)c2c(C)nn(-c3ccccc3)c2N)cc1	none
NC(=O)SCC(=O)Nc1cccc(Cl)c1	HDAC3 inh 39 (no result: Mot1-301 SUMO)
CCOc1ccc(-c2nnc(SCC(=O)N3CCOCC3)o2)cc1	none
Cc1cccc(CCNC(=O)CCS(=O)(=O)c2ccc(Br)cc2)c1	LANA-H2B inh 18
CC(C)(C)c1nnc(N/N=C/c2cc(Br)ccc2O)n(N)c1=O	LANA-H2B inh active
O=C(CCCC(=O)NN=Cc1ccc(Cl)cc1Cl)NN=Cc1ccc(Cl)cc1Cl	none (no result: Mot1-301 SUMO, IDE inh, HDAC3 inh, LANA-H2B inh)
CCOC(=O)[C@@H]1[C@H]2COc3cc(OC)ccc3[C@H]2N2C(=O)N(c3ccc(F)cc3)C(=O)[C@@]12C	none
O=C(NCc1ccccc1)c1ccc(NC(=O)C2CCCCC2)cc1	none (no result: Mot1-301 SUMO, IDE inh, HDAC3 inh, LANA-H2B inh)
CC(Oc1nc2c(c(=O)n(C)c(=O)n2C)n1C)C1CCCCC1 (stereo not given)	none (no result: Mot1-301 SUMO, IDE inh, HDAC3 inh, LANA-H2B inh)
CCN(CC(=O)Nc1ccccc1C(F)(F)F)C(=O)c1ccc(N2CCCC2=O)cc1	none
Cc1ccc(OCCCCN2CCC(C)CC2)cc1	none

Bioassay records as filed in PubChem.
